Experimental data published in PubChem BioAssay (NCI).
About 79,000 compounds went through this panel and 15% of them were active in at least one assay; those are over-represented in the sample as a whole. Unmarked numbers belong to inactive results. No stated cut-off is given here; in the data, active means growth inhibition above about 70%; inactive means the rest.

Experiment: NCI Yeast Anticancer Drug Screen. Data for the cln2 rad14 strain (AID 165);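 further: 0% = growth equal to vehicle treated cultures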
Conditions: S. cerevisiae cln2 rad14 strain, at 50.0 µM, active compounds read high
Experimental: Growth inhibition of yeast strains with defined genetic alterations is measured as a screen for potential anti-cancer activity. Selected strains with alterations in DNA damage repair or cell cycle control were exposed to compounds and growth inhibition was measured relative to vehicle treated controls. The strain used in this assay is cln2 rad14

Going from `C=C1C2CCC3C4(C)CCCC(C)(C(=O)O)C4CCC3(C2)C1OC(=O)/C(C)=C/C` (stereo not given) to `C=C1C(=O)OC2CC(C)C3(O)CCC(=O)C3(C)CC12` (stereo not given), the growth inhibition falls from 25.1% to 4.45%.

Compared with `C=CCNC1=C2C[C@@H](C)C[C@@H](OC)[C@@H](OC(=O)CCCN)[C@H](C)/C=C(\C)[C@@H](OC(N)=O)[C@H](OC)/C=C\C=C(/C)C(=O)NC(=CC1=O)C2=O`, `COC(=O)C(=O)C(C(=O)C(=O)Nc1ccccc1OC)c1nc2ccc([N+](=O)[O-])cc2[nH]c1=O` (stereo not given) is lower in growth inhibition: 13.2% for the first, -19.6% for the second.

Compared with `COC(=O)c1cnn2c1n[n+]([O-])c1ccccc12`, `Cc1ccc(/C=N/Nc2nncc3ccccc23)s1` is higher in growth inhibition: 15.9% for the first, 21.2% for the second.

First: Cc1ccc(/C=N/Nc2nc3ccccc3s2)s1
Second: Cc1ccc(/C=N/Nc2cnccn2)s1
The growth inhibition of the first is lower: 0.7% for the first, 15.2% for the second.

First: C[N+](C)(CCNC(=O)c1cccc2cc3ccccc3nc12)Cc1ccc([N+](=O)[O-])s1
Second: CCCCC1C(=O)N(c2ccc(S(=O)(=O)Nc3ccccn3)cc2)N(c2ccc(O)c(C(=O)O)c2)C1=O (stereo not given)
The growth inhibition of the first is lower: 4.1% for the first, 23.2% for the second.

First: Cc1ccc(C)c(NC(=O)/C(=N\N)C(c2cnc3ccc([N+](=O)[O-])cc3n2)[N+](=O)[O-])c1 (stereo not given)
Second: Cc1cc(N(CCC#N)CCC#N)ccc1/C=N/NC(=O)c1cc(Cl)ccc1O
The growth inhibition of the first is lower: -35.2% for the first, -9.2% for the second.

First: CNc1nc2c(C)ccc3[nH]c(N(C)C)nc3c-2n1
Second: Cc1ccc(F)cc1NC(=O)O/N=C(\Cl)C(C)C
The growth inhibition of the first is higher: 8.1% for the first, 3.85% for the second.

First: C/C(O)=C/c1nc2sc(C)c(C)c2c(=O)s1
Second: CC(C)=CCc1c(OC(=O)c2c(C)cc(O)cc2O)cc(CO)c(CO)c1O
The growth inhibition of the first is lower: 5.5% for the first, 5.95% for the second.

First: CC1CC(=O)N(N(C)C)C(C#N)(C#N)C1(C#N)C#N (stereo not given)
Second: CC1OC23CCCCC2C(C#N)(C#N)C1(C#N)C(=N)O3 (stereo not given)
The growth inhibition of the first is higher: 17.5% for the first, -22.9% for the second.

Going from `COc1ccc(/C=C2/NC(=S)N=C2Cl)cc1` to `COc1ccc(/C=c2\[nH]c3nc(=O)c(N4CCOCC4)c(N)n3c2=O)cc1`, the growth inhibition falls from -0.45% to -11.8%.

First: COC(=O)C1=CO[C@@H](OC2OC(CO)C(O)C(O)C2O)[C@H]2[C@@H](C)[C@@H](O)[C@@H](O)[C@@H]12 (stereo not given in full)
Second: CC(C)=CC(O)C/C(C)=C/CC/C(C)=C/CCC1(C)C(CCCO)/C(=C(/C)C=O)CCC1(C)O (stereo not given)
The growth inhibition of the first is lower: 2.4% for the first, 16.9% for the second.

First: C=C1C(=O)O[C@@H]2C[C@@]3(C)CC(=O)C=C(C)[C@@H]3C[C@H]12
Second: CC1CC2(OC2C)C(=O)OC2CCN(C)C/C=C(/COC(=O)C1(C)O)C2=O (stereo not given)
The growth inhibition of the first is higher: 24.7% for the first, 4.85% for the second.

Compared with `Clc1ccc(C2C3COc4ccccc4C3=NN2c2ccccc2)cc1` (stereo not given), `NC1N=C(c2ccc(Cl)cc2)C2=C(N1)c1ccccc1CC2` (stereo not given) is higher in growth inhibition: 0.5% for the first, 8.05% for the second.

First: COc1cc2oc3c(c(=O)c2c(O)c1/C=C/C(C)C)CCC(C)(C)Oc1cc(O)ccc1-3
Second: COc1c2c(c3c(c1OC)c(=O)c1ccccc1n3C)OCO2
The growth inhibition of the first is higher: 47.3% for the first, 8.5% for the second.

Compared with `Cc1ccc(OCC2OC(n3cnc4nc(Cl)nc(Cl)c43)CC2Oc2ccc(C)cc2)cc1` (stereo not given), `CC(=O)C1=C(C)N2C(=NC3=C(CCc4ccccc43)C2c2cccc(Br)c2)S1` (stereo not given) is lower in growth inhibition: 50.2% for the first, 3.2% for the second.

First: CC(C)(C)c1cc(C2COC(=O)COCCOCC(=O)OCCOCCO2)cc(C(C)(C)C)c1O (stereo not given)
Second: CC1(C)C2CCC1(CS(=O)(=O)O)C(=O)C2 (stereo not given)
The growth inhibition of the first is higher: 4.4% for the first, -58.4% for the second.

Compared with `N#CC1(C#N)N[C@@H](c2ccsc2)[C@H]2C(=O)N(c3ccccc3)C(=O)[C@H]21`, `O=C1NC(N/N=C\c2ccccc2)=N/C1=C/c1ccccc1` is lower in growth inhibition: 8.5% for the first, 2.25% for the second.

First: CO/C(N)=C(\C#N)N=Cc1ccc2ccccc2c1
Second: CC(C)O/N=C/c1cc(NC(=S)OC(C)C)ccc1Cl
The growth inhibition of the first is higher: 19.1% for the first, -4.8% for the second.

Going from `NC(Cc1ccc(S(=O)(=O)O)cc1)C(=O)NC(Cc1ccc(S(=O)(=O)O)cc1)C(=O)NC(Cc1ccc(S(=O)(=O)O)cc1)C(=O)NC(Cc1ccc(S(=O)(=O)O)cc1)C(=O)O` (stereo not given) to `O=C1NC(N/N=C\C(O)C(O)C(O)C(O)CO)=N/C1=C\c1ccc(Cl)cc1` (stereo not given), the growth inhibition rises from -2.3% to 26.9%.

Going from `N#Cc1nc(C(F)(F)F)oc1N` to `OCc1ccccn1`, the growth inhibition rises from -7.85% to -0.25%.
